This assay relates to VDR:RXRa (NR concentration 270 nM, RXRa partner concentration 90 nM). As to the kind of experiment: PBM binding z-score (relative to random genomic background probes); higher = stronger binding; sequences stand for … in GC…GCGATTGACAGCGTAGAATGAAGG
The procedure: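 Protein-binding microarray (Agilent 4x180K custom design, double-stranded 60-nt probes: 5' GC cap, 34-nt variable region, 24-nt constant primer region; full probe sequence given). Purified or IVT nuclear receptor:RXRα heterodimers (3:1 NR:RXRα, mostly 270:90 nM) or homodimers were incubated for 1 h in PBS with 2% milk and no ligand, then detected with Alexa488 antibodies. Fluorescence from o1-orientation probes (~5 replicates averaged) was converted to z-scores against 500 random hg19 background probes. Variable regions are seed direct-repeat (DR0–DR5) sites, all their single-nucleotide variants and half-site ablations.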
TCATATAGGGAATACAGGTGAAAGTCGGCATCTA: the PBM binding z-score was 1.11. As for TCTAGTAGATCAACAGGAGGTTAAGAAAGATCGA, the figure is 0.713. Consider CCTTAAGGGTCAAGGTTATAGCACGGGTGGTACG, for which the PBM binding z-score stood at 4.72. To CTCCAAAGGTCGTGCTCAGGTGAGTATACCAAAC belongs 3.59. As for TCTTGTAGATCAGCAGGTAAAGAAAGCTGGCCAA, the figure is -0.142; as for CCTCGGAGGACAACAGGAGATCAGAGCTGCCAGA, -0.616; as for TCTTGTAGATCAAGCCGGTTAAGAAAGCCTGAGT, 0.32.

Regarding TCTCGGAGGACACGTAAGGTCAGAGCTCGACATC, the PBM binding z-score is 2.69. To GATACAGGGTCAAAGCCAGAGTACGCGTATTGAT belongs 4.5; to AGTACAGGGTCACTAGGCCAGAGTAGGTACGAAT, 3.83; to AATACAGGGTCATCGTAGACCAGAGTACGCACAG, 5.04. CCTACTGGGCCATCAGGTCATTGCTATCAACGTT showed a PBM binding z-score of 1.71.

For TATACAGGGTCAAAGGCCAGCGTACGAATGTCGA, the PBM binding z-score amounted to 4.73. To TCTGCTAGGTAAACGATGGTCAGCTAATCTGCTA belongs -0.409; to CGTCCAAGGTCAATGCTAGGACAGTGAAAGCATT, 3.83; to AGAATGAGGTTATACGTAGATCAGGGGAGAAAGT, 1.42. As for CTCGTAAGGTCGTGCTCAGGTGAGTATACCAAAC, the figure is 2.61. With GCGACTGGGGCGAAGCAGGTTACCATAAGGTTGG, the PBM binding z-score was -0.549.

Sequence GCAGACAGGTGAGACGCAGGTAACTCAGGGTGGC came in with a PBM binding z-score of -0.432. In the case of TCGAGTAGGTTAGTCGGGCCATTCAGCCAACATA, the PBM binding z-score is 0.761. On to AGAACGAGGGCACGCTGCGTTGATAGCAGAGTAG, for which the PBM binding z-score stood at 0.741. As for CCGACTGGGGGAAAGGTTACCATACTCAGTACGA, the figure is 1.79; as for GCTGCTAGGTCAGATTGGTCAGCTAACGGGTACG, 0.624; as for CGTCCAAGGTCAATGCTAGGTCAGTGAGAGCATT, 5.11. To CGTCCAAGATCAATGCTAGGTCAGTGAAAGCATT belongs 0.425. On to TGAATGACGTTATAAGATCAGGGAACGTTGCAAA, for which the PBM binding z-score turned out to be 0.104. As for GCTAGCAGGCCATTTGGGTCACTGAATGACGGGC, the figure is 0.821; as for CGAACAAGGGCATGAGTTGATAGCAAATGCCGAT, 0.706; as for AGAACGAGGGCACGGTGAGTTGATAGCAGAGTAG, 2.56. The sequence CTCGAAAGGTCGGTTGATGTGAGTATACGGATAA returned a PBM binding z-score of 1.17. For the sequence TATCCAGGGTCAAAGGCCAGAGTACGAATGTCGA, the PBM binding z-score worked out at 4.95. As to ATCTCTAGGTAACAAGTTCAGTGAGAGAGAGGAC, the PBM binding z-score came out at 2.22. To TCTATTAGTTGAACGGCAACCGACGAGTCCGTTT belongs 0.759; to AGAATGAGGTTATAAAGATCAGGGAATTGCGGTC, 1.27. To TCTAGCAGGCCAGAGGGTCACTCAAGAGGTACGG belongs 1.28; to TAGCCTAGGTCCGATCGGGCCAGTATACGCTATA, -0.91. As for TGTCAAAGTTCAAAGGCAACGTAAGTATCCACAC, the figure is 4.26; as for TCTTGTAGACCAATAGAGGTTAAGAAAGTGCGCT, 1.82. Turning to ATCGAAAGGTCGTGAGGTGAGTGTACAGAAAGGC, the PBM binding z-score was determined as 3.63. As for GCTTGTAGATCAAGGGTAAGAAAGACTAAGCTAA, the figure is -0.559.

The values are drawn from the supplement of paper PMC6555819.
